# This is a sample that favours compounds with a hit; in the whole collection about 2.4% have one here.
# TLR9-MyD88 inh: inhibitors of TLR9-MyD88 association in cells, primary screen, cell-based, CHO, BLA complementation, fluorescence; Toll-like receptor 9 (Homo sapiens) + Myeloid differentiation primary response protein …; CCF4 FRET ratio; inhibition, % at 4.98 µM; 340,000 tested, 0.21% active;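 active = inhibition above the mean over all tested compounds plus 3 SD, cut at about 21% in these data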;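 also: 0% = DMSO only wells and 100% = clavulanate BLA inhibitor control wells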
# Target sequence (Q99836 whole entry, looked up): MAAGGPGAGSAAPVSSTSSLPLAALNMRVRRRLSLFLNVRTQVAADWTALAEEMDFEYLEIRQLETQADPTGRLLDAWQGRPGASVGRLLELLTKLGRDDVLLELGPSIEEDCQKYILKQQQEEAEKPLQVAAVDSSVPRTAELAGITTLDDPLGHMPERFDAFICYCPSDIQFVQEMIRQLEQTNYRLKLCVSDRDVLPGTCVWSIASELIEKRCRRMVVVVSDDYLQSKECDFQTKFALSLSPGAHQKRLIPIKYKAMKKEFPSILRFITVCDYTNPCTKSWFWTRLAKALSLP
# Target sequence (Q9NR96 whole entry, looked up): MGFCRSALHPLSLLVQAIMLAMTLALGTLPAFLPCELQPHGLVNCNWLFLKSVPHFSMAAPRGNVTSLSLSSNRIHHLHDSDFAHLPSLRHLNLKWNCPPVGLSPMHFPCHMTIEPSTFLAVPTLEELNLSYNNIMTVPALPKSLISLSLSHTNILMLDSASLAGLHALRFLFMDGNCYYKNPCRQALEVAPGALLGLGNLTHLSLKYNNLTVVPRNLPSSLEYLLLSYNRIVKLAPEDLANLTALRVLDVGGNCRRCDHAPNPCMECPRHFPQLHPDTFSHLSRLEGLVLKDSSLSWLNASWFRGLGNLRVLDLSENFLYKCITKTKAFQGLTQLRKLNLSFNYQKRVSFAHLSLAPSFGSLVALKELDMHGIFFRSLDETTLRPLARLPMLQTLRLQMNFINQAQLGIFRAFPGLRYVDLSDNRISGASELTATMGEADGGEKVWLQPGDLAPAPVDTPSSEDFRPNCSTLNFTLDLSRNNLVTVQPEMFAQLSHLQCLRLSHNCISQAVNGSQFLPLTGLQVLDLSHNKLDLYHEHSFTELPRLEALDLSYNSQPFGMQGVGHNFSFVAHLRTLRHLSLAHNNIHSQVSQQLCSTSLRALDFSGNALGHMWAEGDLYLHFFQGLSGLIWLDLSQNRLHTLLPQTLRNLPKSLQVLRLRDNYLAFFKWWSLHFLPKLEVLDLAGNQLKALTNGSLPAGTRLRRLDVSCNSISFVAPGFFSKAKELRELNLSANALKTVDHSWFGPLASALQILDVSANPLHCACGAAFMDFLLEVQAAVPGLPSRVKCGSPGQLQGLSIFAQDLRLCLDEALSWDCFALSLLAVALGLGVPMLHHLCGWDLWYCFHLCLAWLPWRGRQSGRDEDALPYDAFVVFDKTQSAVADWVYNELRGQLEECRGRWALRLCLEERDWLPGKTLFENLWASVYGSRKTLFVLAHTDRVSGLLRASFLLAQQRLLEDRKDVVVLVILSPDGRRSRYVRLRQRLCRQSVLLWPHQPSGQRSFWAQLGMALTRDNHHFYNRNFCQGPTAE
# CRFBP-R2 block: antagonists of CRF-BP/CRF-R2 complex, primary screen, cell-based, HEK293, calcium dye fluorescence, uHTS. inhibition, % at 11.8 µM. CRF-induced calcium fluorescence. 350,000 tested, 0.59% active;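 active = inhibition of the ligand-induced calcium signal above about 50% at the single tested concentration, limit read from the data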
# TLR4 MyD88 comp: inhibitors of TLR4-MyD88 association in cells, primary screen, cell-based, HeLa CL3-4, BLA complementation, FRET ratio; HeLa CL3-4 TLR4/MyD88 BLA complementation; AID 861, 2007; 200,000 tested, 0.18% active; Toll-like receptor 4 (Homo sapiens) + Myeloid differentiation primary response protein …; inhibition, % at 8.4 µM; in the data active = inhibition above about 25%;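 also: 0% = vehicle and 100% = reference inhibitor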
# NOD2-RIPK2 inh: NOD2-RIPK2 binding disruptors in cells, primary screen, fluorescence, CHO cells, BLA complementation; Receptor-interacting serine/threonine-protein kinase 2 (Homo sapiens), O43353; CCF4 ratio; inhibition, % at 4.98 µM; 360,000 tested, 0.38% active; AID 624267, 2012; in the data active = inhibition above about 21%;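 also: 0% = vehicle only and 100% = reference blocker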
# HTR2A ag: mouse Htr2a agonists via beta-arrestin recruitment, primary screen, cell-based, luminescence; CHO-K1 mHTR2A beta-arrestin complementation; percent of 30 µM serotonin response; activation, % at 7.6 µM; 360,000 tested, 0.66% active; AID 624169, 2012;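 active = activation above a run cutoff, the mean activation of all tested compounds plus 3 SD, cut at about 14% in these data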;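 also: 0% = plate median of compound wells and 100% = 30 µM serotonin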
# ABHD5-PLIN5 inh: ABHD5-PLIN5 interaction inhibitors, primary screen, cell lysate, split luciferase complementation, luminescence; Perilipin-5 (Homo sapiens) + 1-acylglycerol-3-phosphate O-acyltransferase ABHD5 (Homo …; Split G. princeps luciferase complementation, 4 h; inhibition, % at 4 µM; 360,000 tested, 0.78% active;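 active = inhibition above the mean inhibition across every tested compound plus 3 SD, cut at about 22% in these data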;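 also: 0% = DMSO only wells and the 100% control is not disclosed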
# TLR4 MyD88 cnf: TLR4-MyD88 association inhibitors, retest, confirmation, cell-based, HeLa CL3-4, BLA complementation, FRET ratio | AID 941, 2007 | CCF4 FRET ratio | inhibition, % at 8.4 µM | shares compounds with TLR4 MyD88 comp | 350 tested, 50% active;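 active = mean inhibition across three repeat runs above about 25% carried over from the earlier screen, limit read from the data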;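 also: plate controls were DMSO only for no effect and clavulanic acid blocking BLA at full dose for full effect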
# BLA inh HeLa: beta-lactamase inhibition flagged in TLR4-MyD88 counter-screen | shares compounds with TLR4 MyD88 comp | HeLa BLA reporter, CCF4 FRET ratio | inhibition, % at 8.4 µM | 350 tested, 63% active;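 active = mean inhibition over three repeats above about 26% taken from the earlier screen, limit read from the data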;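 also: HeLa cells stably expressing beta-lactamase reporter as counterscreen for TLR4-MyD88 inhibitors; 0% = DMSO and 100% = clavulanic acid full inhibition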
# TLR9-MyD88 cf: TLR9-MyD88 association inhibitors, retest, confirmation, cell-based, CHO, BLA complementation, fluorescence, triplicate. shares compounds with TLR9-MyD88 inh. CCF4 FRET ratio. 680 tested, 51% active. AID 540250, 2011. inhibition, % at 4.98 µM;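 active = mean inhibition across three repeats above about 21% taken from the earlier screen, limit read from the data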;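 also: blue over green emission ratio reports constitutive TLR9 MyD88 association via BLA complementation; 0% = DMSO vehicle wells and 100% = clavulanate BLA inhibitor wells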
# BLA nonselective: beta-lactamase reporter inhibitors in CHO cells, artefact control for TLR9-MyD88 binding inhibitor project, cell-based, fluorescence | 680 tested, 7% active | shares compounds with TLR9-MyD88 inh | AID 540251, 2011 | CHO-BLA cells, CCF4 FRET ratio, BLA reporter | inhibition, % at 4.98 µM;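 active = mean inhibition above a 50% cutoff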;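 also: counterscreen of TLR9-MyD88 hits on CMV-driven BLA in CHO-K1 cells; 0% = DMSO alone and 100% = clavulanate blocking BLA; higher means less blue over green ratio so more BLA blockade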
# TLR9 CHO cytotox: CHO cell viability loss – luminescence, single concentration, cytotoxicity control for TLR9-MyD88 binding inhibitor project | shares compounds with TLR9-MyD88 inh | TLR9-MyD88 CHO cells cytotoxicity | inhibition, % at 4.98 µM | 680 tested, 39% active; in the data active = inhibition above about 11%
# Numbers without * were called inactive; · = no result given.
SMILES,TLR9-MyD88 inh,CRFBP-R2 block,TLR4 MyD88 comp,NOD2-RIPK2 inh,HTR2A ag,ABHD5-PLIN5 inh,TLR4 MyD88 cnf,BLA inh HeLa,TLR9-MyD88 cf,BLA nonselective,TLR9 CHO cytotox
CCCC(=O)NNC(=O)CCC(=O)Nc1ccccc1Cl,-3.0,22.2,7.3,-12.4,4.6,1.8,·,·,·,·,·
CC(=O)Nc1sc(/C(C#N)=C\c2cccc(Cl)c2)nc1-c1ccc(C)cc1,32.0*,-405.2,31.1*,20.4,-7.8,-7.6,86.3*,111.9*,79.8*,80.6*,2.0
O=C(O)c1ccccc1-c1ccc(/C=C/c2cc(C(F)(F)F)[nH]c(=O)n2)o1,38.9*,-79.5,26.4*,20.2,3.7,17.7,19.0,32.9*,24.6*,31.5,1.3
Cc1ccc(S(=O)(=O)N2CCCC(C(=O)NCCc3ccc(Cl)cc3)C2)cc1 (stereo not drawn),0.5,-9.7,·,4.3,-4.7,0.9,·,·,·,·,·
COc1cccc(C(=O)/C=C/Nc2cc(C)ccc2O)c1,16.7,3.6,26.6*,4.1,5.0,-0.7,12.8,24.4,·,·,·
CCN(CC)c1ccc(/C=C(/C#N)c2nc3ccc(C)cc3[nH]2)c(OC(C)C)c1,22.7*,-180.4,35.2*,34.3*,-6.2,6.6,13.0,35.5*,20.9*,20.9,4.7
S=c1sc2c(Cl)ncnc2n1-c1ccccc1,28.8*,30.1,52.0*,53.5*,-4.1,2.4,47.4*,26.1*,26.3*,14.8,24.9*
CCCCN(C)CC(O)Cn1cc(/C=C/C(=O)c2cccs2)c2ccccc21 (stereo not drawn),46.5*,-93.8,38.8*,44.1*,-6.8,16.9,39.0*,67.8*,30.1*,28.3,4.6
c1ccc(NN=C(c2ccccc2)c2cccs2)cc1,6.1,-16.6,·,5.8,0.6,-20.6,·,·,·,·,·
COc1ccc(OC)c(C(=O)Cn2nnc3ccccc3c2=O)c1,-1.8,-19.4,3.4,-10.6,9.2,-1.1,·,·,·,·,·
CCCC(=O)N1CCC1(C)C(=O)Nc1cc(OC)ccc1OC (stereo not drawn),·,·,·,0.7,7.0,2.2,·,·,·,·,·
Cn1c(=O)c(NC2CCCCC2)c2c3c(cccc31)C(=O)c1ccccc1-2,22.2*,-329.9,48.2*,-0.4,-1.2,3.2,22.1,48.7*,19.6,23.5,7.2
O=[N+]([O-])c1ccc(N/N=C\c2ccccc2OCc2ccccc2)cc1,31.2*,-42.6,28.5*,17.8,-3.7,-1.7,23.2,49.7*,22.0*,25.6,4.3
O=C(NC(Cc1ccccc1)C(=O)Oc1ccc2c(C(F)(F)F)cc(=O)oc2c1)OCc1ccccc1 (stereo not drawn),58.6*,-46.1,39.3*,70.8*,3.5,1.2,32.3*,67.2*,33.9*,44.1,2.1
COc1ccc(C2=Nn3c(nnc3-c3ccccc3Cl)SC2)cc1OCC1CC1,-3.5,19.8,·,3.7,-7.1,-9.0,·,·,·,·,·
Brc1cc(Br)c2nc(-c3ccc(N4CCOCC4)cc3)ccc2c1,39.5*,-71.1,29.0*,26.7*,-2.5,-1.5,14.0,29.8*,43.2*,46.5,4.4
C[C@@]12C(C[C@H](O)[C@@]34C[C@@H](CCC13)[C@@H](CO)C4=O)[C@](C)(C(=O)O)CC[C@@H]2O (stereo partly drawn),·,·,·,-10.7,4.1,11.9,·,·,·,·,·
Nc1ccccc1Sc1ccc(C(=O)c2ccccc2C(=O)O)cc1[N+](=O)[O-],3.3,-7.0,·,8.7,-6.5,-12.5,·,·,·,·,·
O=C(Cn1nnc2ccccc21)N1CCCCC1,6.4,3.5,-6.5,7.3,-1.1,-7.5,·,·,·,·,·
OCCNc1c2ccccc2nc2c(F)c(F)c(F)c(F)c12,31.9*,-113.3,69.4*,1.7,1.1,5.3,83.8*,106.7*,42.7*,49.2,82.1*
CCN(CC)c1ccc2cc(NC(=O)CCC(=O)O)c(=O)oc2c1,68.3*,-79.6,58.0*,78.8*,9.0,-3.7,60.8*,82.6*,49.6*,56.7*,0.8
Nc1nc2ccccc2cc1C(=O)NCc1ccc(-c2ccccc2)cc1,·,·,·,-8.1,1.4,4.1,·,·,·,·,·
CSCCC(C(=O)Nc1c(C)cccc1C)n1c(-c2cnc(C)cn2)nc2ccccc21 (stereo not drawn),·,·,·,-8.2,-1.3,3.8,·,·,·,·,·
O=C(Cc1ccc(NC(=O)C2CCCN(C(=O)C3CCCCC3)C2)cc1)Nc1ccc(C(=O)N2CCOCC2)cc1 (stereo not drawn),-3.7,-3.0,·,-15.7,3.1,7.3,·,·,·,·,·
CC(C)C[C@H]1COc2cccc(N3CCSCC3)c2S(=O)(=O)N1,·,·,·,5.4,2.5,-3.8,·,·,·,·,·
CC1C/C(=N\NC(=S)NCc2ccccc2)CC(C)(C)C1 (stereo not drawn),-5.3,6.5,-1.8,-3.9,-2.0,-7.4,·,·,·,·,·
Fc1ccc(C2=CC(c3ccc(Br)o3)n3ncnc3N2)cc1 (stereo not drawn),25.1*,-150.8,27.6*,21.6*,2.3,9.1,7.3,26.2*,14.9,19.5,2.9
CCOC(=O)/C(=C\c1cccnc1)C(=O)c1cc(C(C)=O)c(Nc2ccccc2)s1,41.4*,25.5,49.4*,89.4*,-2.6,90.2*,53.2*,40.9*,49.5*,31.6,98.0*
Cc1cccc(NC2=Nc3ccccc3N3C2=Nc2c(c(C)nn2-c2ccccc2)C3c2ccc(O)c(O)c2)c1 (stereo not drawn),30.4*,-17.6,61.7*,14.2,9.8,-2.4,52.4*,85.2*,47.1*,55.1*,-4.7
